Experimental data published in PubChem BioAssay AID602481 (Broad Institute, 2012).
Several values for one entry are separate records, joined by “and”; a condition that tells them apart may be missing. Equal entries are not always repeated. Hit rate of the full screen: of about 360,000 compounds, about 340 (0.094%) were called active. This is one part of a sample in which actives are shown more often than they occur. No stated cut-off is given here; in the data, active means inhibition above about 40%; inconclusive means no clear call, values can overlap the other calls; inactive means below that. More than one record can exist for a structure, and the calls need not agree.

Tested on: 7,8-diaminopelargonic acid synthase BioA (Mycobacterium tuberculosis)
Test: M. tuberculosis BioA enzyme inhibitors, primary screen, biochemical, plate reader, single point, HTS (AID 602481)
Settings: purified M. tuberculosis BioA enzyme, at 9.99 µM, stronger effect = higher value

SMILES | inhibition
C=CCn1c(SCc2cc(C(=O)OC)c(C)o2)nnc1-c1ccncc1 | 5.32% (inactive)
C=CCn1c(SCC(=O)NCCCO)nc2sc3c(c2c1=O)CCC3 | 2.06% (inactive)
Cc1ccc(S(=O)(=O)N(C)C[C@@H]2Oc3c(NC(=O)C4CC4)cccc3C(=O)N([C@H](C)CO)C[C@@H]2C)cc1 | -0.903% (inactive)
CC(=NNC(=O)c1ccncc1)c1ccc(Cl)c(Cl)c1 | -0.685% (inactive)
C/C=C/c1ccc2c(c1)O[C@@H](CN(C)S(C)(=O)=O)[C@@H](C)CN([C@H](C)CO)S2(=O)=O | 3.09% (inactive)
CC(C)CC#Cc1ccc2c(c1)O[C@H](CN(C)Cc1ccccc1F)[C@@H](C)CN([C@@H](C)CO)S2(=O)=O | 0.76% (inactive)
O=C(C[C@@H]1C=C[C@@H](NC(=O)C2CC2)[C@H](CO)O1)NCCCN1CCOCC1 | -6.18% (inactive)
CO[C@@H](CN(C)S(=O)(=O)c1ccc(C)cc1)[C@@H](C)CN([C@@H](C)CO)S(=O)(=O)c1cccc(Cl)c1 | -0.469% (inactive)
O=C(Nc1cccc(Cl)c1)N1C[C@@H]2[C@H](c3ccccc31)[C@H](CO)N2Cc1ccncc1 | -5.5% (inactive)
Cc1ccc(S(=O)(=O)N(C)C[C@@H]2Oc3c(NC(=O)NC(C)C)cccc3C(=O)N([C@H](C)CO)C[C@H]2C)cc1 | -1.17% (inactive)
CC(C)(C)S(=O)N1Cc2cc(C(=O)O)nc(-c3cccc(-c4cc5ccccc5o4)c3)c2[C@@H]1CCO (some centres undefined) | -0.446% (inactive)
COCc1cn(CC[C@H]2CC[C@@H](NC(=O)Nc3ccc(OC)cc3)[C@@H](CO)O2)nn1 | 4.23% (inactive)
O=C(NCC[C@@H]1CC[C@H](NS(=O)(=O)c2cccc(F)c2)[C@H](CO)O1)c1cnccn1 | 2.18% (inactive)
C[C@@H]1CN([C@@H](C)CO)C(=O)c2c(c3ccccc3n2C)-c2ccccc2CO[C@H]1CN(C)Cc1cccc(C(=O)O)c1 | -1.04% (inactive)
C[C@@H]1CN([C@@H](C)CO)C(=O)c2cccc(NC(=O)c3ccc(-c4nccs4)cc3)c2O[C@@H]1CN(C)S(=O)(=O)c1ccccc1 | -1.38% (inactive)
Cc1c2cnn(CC(=O)NCc3ccccn3)c(=O)c2c(C)n1Cc1ccc(Cl)cc1 | 86.8% (active)
CN1C(=O)c2cc(NC(=O)c3ccc(F)c(F)c3)ccc2OC[C@H]2O[C@@H](CC(=O)N3CCCCC3)CC[C@H]21 | 4.19% (inactive)
Cc1noc(C)c1S(=O)(=O)Nc1ccc2c(c1)C(=O)N([C@H](C)CO)C[C@H](C)[C@H](CN(C)C(=O)NC1CCCCC1)OCCCC[C@H](C)O2 | -0.981% (inactive)
CC(C)Oc1ccc(Cc2n[nH]c(=S)n2Cc2ccccc2)cc1Cl | 0.831% (inactive)
CC(=O)c1ccc(N2CCN(CC(O)c3ccccc3)CC2)cc1 (centres undefined) | 20.2% (inactive)

SMILES | inhibition
C=CCOc1nc2c(c(=O)n(C)c(=O)n2C)n1Cc1ccc(Cl)cc1Cl | -1.57% (inactive)
CO[C@@H](CN(C)C(=O)c1ccc2c(c1)OCO2)[C@@H](C)CN([C@H](C)CO)S(=O)(=O)c1ccccc1 | 3.78% (inactive)
COc1ccc(NC(=O)Nc2ccc3c(c2)[C@H]2C[C@H](CC(=O)NC4CCCCC4)O[C@H](CO)[C@H]2O3)cc1 | 0.43% (inactive)
C[C@H](CO)N1C[C@H](C)[C@@H](CN(C)CC2CCCCC2)Oc2ccc(NS(=O)(=O)c3cccs3)cc2CC1=O | 3.51% (inactive)
C[C@@H]1CN([C@@H](C)CO)C(=O)c2cc(C#C[C@@H](C)O)cnc2O[C@H]1CN(C)CC1CCOCC1 | -0.205% (inactive)
CN(C)C(=O)C[C@H]1C[C@H]2c3cc(NC(=O)Nc4ccc(C(F)(F)F)cc4)ccc3O[C@H]2[C@@H](CO)O1 | -0.072% (inactive)
COc1ccc(S(=O)(=O)N(C)C[C@@H]2OCCCC[C@H](C)Oc3ccc(NC(=O)Nc4ccccc4)cc3C(=O)N([C@H](C)CO)C[C@H]2C)cc1 | -0.37% (inactive)
CCCN(C)C[C@@H]1Oc2ncc(C#CC3CC3)cc2C(=O)N([C@H](C)CO)C[C@H]1C | -2.63% (inactive)
CN1[C@@H]2CN(C(=O)C3CCCCC3)c3ccccc3[C@@H]2[C@@H]1CO | 5.87% (inactive)
CCCNC(=O)N1C[C@H](C)[C@H](OC)CN(C)C(=O)c2cc(NC(=O)CC)ccc2OC[C@H]1C | 0.679% (inactive)
O=C(C[C@H]1C[C@@H]2c3cc(NC(=O)CC4CC4)ccc3O[C@@H]2[C@@H](CO)O1)NCc1cc(F)ccc1F | -0.019% (inactive)
C[C@@H]1CN([C@@H](C)CO)S(=O)(=O)c2ccc(-c3cncnc3)cc2O[C@@H]1CN(C)C(=O)C1CC1 | -2.8% (inactive)
CC(C)NC(=O)N1CCCCN2[C@@H](CO)[C@@H](c3ccc(C#C[C@@H](C)O)cc3)[C@@H]2C1 | 2.83% (inactive)
CN1c2ccc(-c3cccc(C#N)c3)cc2[C@@H]2[C@@H](CCN2C(=O)C2CCC2)[C@@H]1CO | 1.18% (inactive)
CCC(CO)Oc1cc(NC(=O)c2cccc(F)c2)c2ncn(C(C)C)c2c1 (centres undefined) | 20.8% (inactive) and 67.8% (active)
O=C(c1ccccc1)N1CC[C@H]2[C@H](CO)Nc3ccc(-c4ccc(F)cc4)cc3[C@H]21 | -4.36% (inactive)
COCCN(C[C@H]1[C@H](c2ccccc2)[C@@H](CO)N1C(C)=O)C(=O)c1cccnc1 | 4.64% (inactive)
Cc1noc(C)c1NC(=O)Nc1ccc2c(c1)CC(=O)N([C@@H](C)CO)C[C@H](C)[C@H](CN(C)S(=O)(=O)c1c(C)noc1C)O2 | 1.52% (inactive)
C[C@@H]1CCCCO[C@H](CN(C)C)[C@@H](C)CN([C@H](C)CO)C(=O)c2cc(N(C)C)ccc2O1 | -0.059% (inactive)
